Screening data (PubChem BioAssay)
Only some compounds are listed: those with a hit (about 3.5% of all), similar ones and a draw of the others.
TR SRC2 fluor cs: Total Fluorescence Counterscreen for Inhibitors of the Interaction of Thyroid Hormone Receptor and Steroid Receptor Coregulator 2 | TRb/SRC2 Texas Red total fluorescence interference | Potency, µM (doses to about 106 µM) | hit rate 0.29% among 280,000; active = well fitted curve in either direction with a large enough effect; inconclusive = small, poorly fitted or top-dose-only effect
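Human TRβ ligand-binding domain (0.6 uM) and Texas Red SRC2 peptide (20 nM) in Tris buffer with 1 uM T3 and 5% DMSO were incubated with pinned compound for 5 hr at ambient temperature. Total fluorescence was computed as S + 2P (555/632 nm).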
Tau FP inhib: qHTS for Inhibitors of Tau Fibril Formation, Fluorescence Polarization | Microtubule-associated protein tau (Homo sapiens), P10636 | K18 P301L tau heparin fibrillization, Alexa594 FP, 6 h | Potency, µM (series often up to 57.7 µM), most hits filed as inhibitors | hit rate 0.39% among 280,000 | AID 1468, 2008; also: nearly all actives have a fitted effect of over 55% in size
Target sequence (P10636 561-689 P618L limits assumed): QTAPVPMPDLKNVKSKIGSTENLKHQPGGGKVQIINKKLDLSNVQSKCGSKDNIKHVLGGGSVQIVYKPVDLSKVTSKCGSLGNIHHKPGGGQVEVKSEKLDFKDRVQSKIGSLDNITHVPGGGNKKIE
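Read-out: fluorescence polarization of Alexa 594-labeled tau (0.24 uM), 555 nm excitation, 632 nm emission. Mixtures held 15 uM unlabeled K18 P301L, compound and 20 uM heparin, pH 7 acetate buffer, incubated 6 hr at 37 C.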
Tau fluor counter: Counterscreen qHTS for Inhibitors of Tau Fibril Formation, Fluorescence Polarization; AID 1463, 2008; Potency, µM (titrated, usually from 57.7 µM); tau K18 P301L Alexa594 fluorescence, heparin fibrillization; hit rate 0.93% among 280,000; also: nearly all actives have a fitted effect of over 55% in size
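Human K18 P301L tau (15 uM unlabeled plus 0.24 uM Alexa 594-labeled, final) in 100 mM sodium acetate pH 7 was mixed with compound and 20 uM heparin and incubated 6 hr at 37 C.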
TRb SRC2 PPI: qHTS for Inhibitors of the Interaction of Thyroid Hormone Receptor and Steroid Receptor Coregulator 2 | hit rate 0.065% among 280,000 | TRbeta-SRC2 peptide binding, fluorescence polarization; receptor liganded with 1 µM T3 | Potency, µM (top dose mostly 106 µM), hits mostly inhibitors | Thyroid hormone receptor beta (Homo sapiens), P10828; also: nearly all actives have a fitted effect of over 50% in size
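Fluorescence polarization of 20 nM Texas Red SRC2 peptide with 0.6 uM human TRb ligand-binding domain, in Tris buffer with 1uM T3 and 5% DMSO. Incubated 5 hr ambient; normalized to unbound and bound controls.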
JMJD2E inh: qHTS Assay for Inhibitors of Human Jumonji Domain Containing 2E (JMJD2E); Lysine-specific demethylase 4E (Homo sapiens), B2RXH2; JMJD2E catalytic domain, FDH-coupled NADH fluorescence (FDH is formaldehyde dehydrogenase); Potency, µM (highest dose often 57.1 µM), most hits filed as inhibitors; hit rate 1.6% among 230,000; AID 2147, 2009; active = well fitted inhibition curve with a large enough effect, not every such curve was filed as active; inconclusive = small, poorly fitted or top-dose-only effect, or another doubt; inactive = no such curve, though single readings can be large or run the other way; also: nearly all actives have a fitted effect of over 50% in size
Target sequence (B2RXH2 1-337 limits assumed): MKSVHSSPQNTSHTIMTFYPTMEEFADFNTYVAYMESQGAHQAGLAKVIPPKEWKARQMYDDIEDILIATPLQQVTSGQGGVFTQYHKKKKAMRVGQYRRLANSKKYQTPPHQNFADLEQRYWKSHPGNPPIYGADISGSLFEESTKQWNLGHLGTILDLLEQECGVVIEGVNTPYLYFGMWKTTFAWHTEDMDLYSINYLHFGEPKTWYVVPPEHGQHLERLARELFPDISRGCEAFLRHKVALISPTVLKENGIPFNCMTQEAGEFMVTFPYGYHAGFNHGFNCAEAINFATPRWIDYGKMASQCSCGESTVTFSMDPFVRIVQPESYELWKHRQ
Tau ThT inhib: qHTS for Inhibitors of Tau Fibril Formation, Thioflavin T Binding | Microtubule-associated protein tau (Homo sapiens), P10636 | recombinant tau K18 P301L (four-repeat tau fragment), heparin-induced fibrillization, ThT fluorescence | Potency, µM (titrated, usually from 57.4 µM), usual class: inhibitors | hit rate 2.1% among 270,000 | AID 1460, 2008; also: nearly all actives have a fitted effect of over 55% in size
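Tau K18 P301L fragment (15 uM unlabeled plus 0.24 uM Alexa 594-labeled) in 100 mM sodium acetate pH 7 with compound, fibrillization induced by 20 uM heparin for 6 hr at 37 C. Thioflavin T (30 uM) added, fluorescence read after 1 hr (ex 450, em 510 nm).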
Numbers stand for hits; i = inactive; ? = inconclusive; nt = not tested or not shown; ! = a repeat was not active; [ ] = remark or other dose. Unless noted, calls follow the shape of the dose curve; as a rule, active = well fitted curve in the direction sought with a large enough effect; inconclusive = small, poorly fitted or top-dose-only effect, or another doubt; inactive = no such curve, though single readings can be large; an effect the other way counts as inactive or inconclusive.

SMILES	TR SRC2 fluor cs	Tau FP inhib	Tau fluor counter	TRb SRC2 PPI	JMJD2E inh	Tau ThT inhib
CCOC(=O)c1c(-c2cccs2)csc1NC(=O)C(C)(C)C	i	i	i	i	?	i
N#C/C(C(N)=O)=C1/SC=C(c2ccccc2)N1c1ccccc1	i	i	i	i	?	i
COc1cc(/C=N/Nc2ccc(S(N)(=O)=O)cc2[N+](=O)[O-])cc(OC)c1O	i	i	?	i	i	1.8µM
CCCCC(CCC(=O)O)(C(=O)OCC)c1csc(Nc2ccccc2)n1 (configuration not stated)	i	i	i	i	i	i
Cc1ccccc1NC(=O)/C=C/c1cccs1	i	i	i	i	i	i
Cc1[nH]c2ccccc2c1C(=O)COC(=O)c1c(-c2c(F)cccc2Cl)noc1C	i	14µM	?	i	i	i
C1=CC2c3ccccc3NC(c3ccncc3)C2C1 (configuration not stated)	i	?	?	i	?	22µM
C=CCN1C(=O)/C(=C/c2ccc(O)cc2)S/C1=N/c1nccs1	i	?	3.55µM[quencher]	i	i	?
C(=N\NC1=Nc2cccc3cccc1c23)/c1ccccn1	i	i	?	i	?	2.8µM
CC(C)c1cc(C(=O)N/N=C/c2c[nH]c3ccccc23)n[nH]1	i	i	i	i	i	nt
COC(=O)C1=CO[C@@H](C)[C@H]2CN3CCc4c([nH]c5ccccc45)[C@@H]3C[C@H]12	i	nt	nt	i	13µM!	nt
Cc1cc(NC(=O)c2ccc3c(c2)N(Cc2cccc(Cl)c2)C(=O)c2ccccc2S3(=O)=O)ccc1Br	i	?	i	i	nt	i
O=C1CC(=O)c2c1cccc2[N+](=O)[O-]	i	?	5.62µM[quencher]	i	i	nt
COc1cc(OC)c(OC)cc1/C=N/N(C)c1ccccc1	i	?	16µM[quencher]	i	i	?
COc1ccc(O)c(-c2c(-c3ccc(Cl)cc3)n[nH]c2C)c1	i	i	i	i	i	i
CCOc1ccc(CCNC(=O)CCc2c(C)nc3ncnn3c2C)cc1OCC	i	i	i	i	i	i
CCCCCCCCCCCCC/C=C/[C@@H](O)[C@H](CO)NC(=O)CCCCCCC	i	i	i	i	i	i
COC/C=C/C1=CC2=CC(=O)C(C)(OC(=O)c3cnc4ccccc4n3)C(=O)C2=CN1CCOC (configuration not stated)	i[11.2 µM]	i[11.6 µM]	i[11.6 µM]	i[11.2 µM]	i[11.4 µM]	i[11.5 µM]
O=C(N/N=C/c1cc(Br)ccc1O)c1ccccc1Cl	i	i	?	i	?	i
CCOC(=O)c1c(-c2ccc(-c3ccccc3)cc2)csc1NC(=O)CCN1CCOCC1	i	i	i	i	i	?
CCCCNC(=O)c1ccc2c(c1)NC(=O)C(CS(=O)(=O)Cc1cccc(C)c1)N2 (configuration not stated)	i	?	?	i	nt	18µM
Cc1nn(-c2ccccc2)c(N2CCCC2)c1/C=N/Nc1ccc(S(N)(=O)=O)cc1[N+](=O)[O-]	i	i	14µM[quencher]	i	i	5µM
O=C(O)/C=C\C(=O)Nc1ccc(N2CCN(c3ccc(Cl)cc3)CC2)cc1	i	?	?	?	i	3.5µM
Cc1ccc(S(=O)(=O)NCc2ccc3c(c2)cc(C)n3C)cc1	45µM[fluorescent]	i	i	?	i	?
CCCC(=O)Nc1nc(-c2ccc(Cl)s2)cs1	i	i	i	i	i	i
SMILES	TR SRC2 fluor cs	Tau FP inhib	Tau fluor counter	TRb SRC2 PPI	JMJD2E inh	Tau ThT inhib
CC(=O)N1C(=O)/C(=C2\SC(=S)N(c3c(C)n(C)n(-c4ccccc4)c3=O)C2=O)c2ccccc21	i	i	i	i	i	?
CC1=CN2C(=N)/C(=C/c3ccc(C)o3)C(=O)N=C2S1	?	i	i	i	i	?
CCOC(=O)C[n+]1c(C)sc2ccc(OC)cc21	i	?	i	i	i	28µM
CC(=O)C1=C(c2ccc(Br)cc2)C(=O)c2ccccc2C1=O	i	?	?	i	?	8.91µM
CCOC(=O)c1ccc(Nc2cc(-c3ccccc3)nc(C)n2)cc1	i	?	i	i	nt	?
Oc1c(Cl)cc(Cl)cc1C=Nc1cc(C(F)(F)F)ccc1N1CCc2ccccc2C1	i	?	i	i	?	28µM
CCOc1cc(/C=C2\N=C(SC)SC2=O)cc([N+](=O)[O-])c1OC(C)=O	i	i	?	i	i	3.5µM
Cc1ccc(C(=O)NC(=S)Nc2cccc(-c3nc4ccccc4s3)c2)cc1	i	i	i	i	i	?
COc1cc(NC(=O)CN2CCC(C(N)=O)(N3CCCCC3)CC2)c(OC)cc1Cl	i	i	i	i	i	i
Cc1ccc(SC[C@H](c2ccccc2)N2CCN(CCc3ccccc3)CCC2=O)cc1	i	i	i	i	?	i
COc1ccccc1-c1nnc(Nc2nc3c(OC)cccc3s2)o1	i	i	i	i	?	i
O=C(O)c1cc(-c2ccc(/C=C3/SC(=S)N(Cc4ccccc4)C3=O)o2)ccc1Cl	?	i	i	?	i	10µM
O=C1CC(Nc2ccc(N3CCOCC3)cc2)C(=O)N1c1cccc(C(F)(F)F)c1 (configuration not stated)	i	i	i	i	?	16µM
O=c1cc(-c2ccccc2)nc2cc(-c3ccco3)[nH]n12	i	i	i	i	?	?
N#CC1=C(S)N(c2ccc(F)cc2)C2(CCCCC2)NC1=O	i	28.2µM	i	i	i	31.6µM
CC(=O)N1CCN(c2ccc(NCc3ccc(C)s3)cc2)CC1	i	?	?	?	?	?
COc1cc(/C=N/N(C)c2ccccc2)ccc1O	i	i	?	i	i	13µM
CC(C)(C)CC(C)(C)NC(=O)Nc1cccc([N+](=O)[O-])c1	i	i	?	i	i	i
Cc1ccc(NC(=O)CCn2cnc3onc(-c4ccc(F)cc4)c3c2=O)c(Br)c1	i	?	i	i	nt	i
Cc1nnc(N(C)C(=O)c2cnccn2)s1	i	i	i	i	i	i
CNc1ccc(Br)cc(C(=O)/C=C/c2cccc(OC)c2OC)c1=O	i	?	?	i	28µM	14µM
